Bioassay records as filed in PubChem.
Cycloheximide cs: affects cycloheximide protein synthesis inhibition readout, counter-screen; cell reporter, cycloheximide protein synthesis inhibition counterscreen; 12% of 300,000 active; AID 2314; max response, %; in the data active = max response mostly above about 13%, no sharp cut-off; inactive = mostly below about 14%; note: read at 38.3 µM for the half of the compounds with a filed dose; 0% is about no effect
Pf growth 96h: inhibits malaria parasite growth, 96 h. 6.9% of 320,000 active. P. falciparum luciferase reporter growth, 96 h. Potency, µM (titrated, usually from 28.7 µM), for the others: at the highest dose activity change, negative = inhibition, usual class: inhibitors; note: potency is the fitted concentration of half-maximal effect; % is set by controls: 0 for no effect and ±100 for the full control effect
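Readout is luminescence from an integrated firefly luciferase in P. falciparum. Red cells, 2% hematocrit and 0.05% parasitemia final, were cultured with compound through two parasite generations (96 hours) at 37 C, 5% CO2.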
Shiga inhibitor: Shiga toxin inhibition | Vero cells, Shiga toxin protein synthesis inhibition reporter | AID 2315 | 9.2% of 290,000 active | inhibition, % at 38.7 µM; in the data active = inhibition mostly above about 28%, no sharp cut-off; inactive = mostly below about 43%; note: 0% is about no effect
Pf growth 48h: P. falciparum growth inhibition at 48 hours (one generation); P. falciparum luciferase growth in erythrocytes, 48 h; Potency, µM (series often up to 28.7 µM), for the others: at the highest dose activity change, negative = inhibition, hits mostly inhibitors; 5.9% of 310,000 active; AID 504832; note: potency is the fitted concentration of half-maximal effect; % is set by controls: 0 for no effect and ±100 for the full control effect
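Read-out is firefly luciferase luminescence from an integrated reporter in P. falciparum, so falling signal marks reduced parasite growth. Infected erythrocytes were at 2% hematocrit and 0.1% parasitemia (final) in Albumax-supplemented RPMI 1640.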
Starred values were filed as active, the others as inactive; i = inactive; ? = inconclusive; / = no result shown; + = active, no number. Sampled rows, rich in hits. Any-hit rate of the full collection: about 21%. Unless noted, calls come from the whole dose curve; as a rule, active = well fitted inhibition curve with a large enough effect; inconclusive = small, poorly fitted or top-dose-only effect, or another doubt; inactive = no such curve, though single readings can be large or run the other way.

SMILES	Cycloheximide cs	Pf growth 96h	Shiga inhibitor	Pf growth 48h
O=C(CSc1nncc2ccccc12)Nc1ccc(C(=O)O)cc1	21.5*	?	6.1	18.7%
CCc1ccc2c(COC(=O)C3CC(=O)N(CCc4ccccc4)C3)cc(=O)oc2c1 (stereo not drawn)	/	-9.4%	/	-22.6%
O=c1cc(O)c2c(=O)n(-c3ccccc3)c3c(c2o1)CCCCCC3	-6.5	-31.7%	-11.0	-4.4%
CCn1ccnc1[C@@H]1C[C@H]2CN(Cc3ccccc3OC)C(=O)[C@]23CCCN13	-1.8	9.28µM*	14.7	11.2%
Cc1ccc(NC(=O)C2CCCN(C(=O)c3ccc(Cl)cc3)C2)cc1S(=O)(=O)N1CCOCC1 (stereo not drawn)	-2.3	7.38µM*	-5.0	?
CC(=O)N1CCN(c2ccc(NC(=O)c3ccco3)cc2)CC1	17.9	20.7%	71.7*	143.6%
NC(=O)C1(N2CCCCC2)CCN(C(=O)NC2CCCCC2)CC1	-4.4	14.7µM*	-35.5	0.2%
CN(C)/N=C/C=C1\CCC/C(=C\c2ccc(F)c(F)c2)C1=O	86.6*	?	+	?
CCOC(=O)CNc1ccc(OC(F)(F)F)cc1	1.7	5.0%	1.5	-2.4%
Cc1nn(C)c(C)c1S(=O)(=O)N1CCC(C(=O)NC2CCCCCC2)CC1	0.5	5.22µM*	-8.8	12.5%
CN(Cc1cccs1)C(=O)CSc1nc2ccccc2[nH]1	47.3*	96.8%	122.5*	31.6%
COCCn1c(SCC(=O)NCC2CCCO2)nc2c([nH]c3ccccc32)c1=O (stereo not drawn)	-2.0	1.9%	-12.8	84.5%
O=C(COC(=O)CCc1c[nH]c2ccccc12)Nc1ccccc1C(F)(F)F	/	31.0%	/	-16.8%
CCc1c(C(=O)OCc2ccccc2)[nH]c(C)c1C	43.3*	84.9%	67.4*	116.3%
NNC(=O)COc1ccccc1[N+](=O)[O-]	24.5*	21.1%	17.5	11.4%
Cc1ccc2oc(-c3ccc(NC(=O)CC(C)C)cc3)nc2c1	34.0*	131.9%	143.2*	151.5%
CC(=O)c1cccc(NC(=O)NNC(=O)c2ccc3ccccc3c2)c1	1.2	?	-5.1	19.2%
O=C(CN1CCN(c2ccccc2)CC1)Nc1ccc2c(c1)OCCO2	14.6	38.7%	15.1	i
Cc1ccc(-c2cn3c(n2)SCC3)cc1	43.1*	14.1%	141.2*	230.4%
S=C(NCCc1ccc(Cl)cc1)NCc1ccccc1	8.5	?	-4.1	23.0%
CCCCn1c(=O)c(CC(C)=O)nc2ccccc21	-2.5	?	-2.0	-4.6%
N#CCc1nc2n(n1)Cc1ccccc1-2	-4.1	?	0.7	-18.5%
Fc1ccc(-c2noc(C3CCN(Cc4cccnc4)CC3)n2)cc1	19.0*	-3.1%	28.2*	?
Cc1ccc(CC(=O)Nc2cc(C)on2)cc1	7.6	?	29.0	31.2%
Cc1ccc(-n2ccc(=O)c(C(=O)Nc3ccc(S(=O)(=O)N4CCOCC4)cc3)n2)cc1	-4.3	0.0%	14.9	23.2%
SMILES	Cycloheximide cs	Pf growth 96h	Shiga inhibitor	Pf growth 48h
C/C(=C\CNc1ncnc2c1ncn2[C@@H]1O[C@H](CO)[C@@H](O)[C@H]1O)CO	6.0	/	15.8	/
CC(C)(C)OC(=O)NCc1ccc(CNC(=O)c2[nH]cnc2C(=O)NCC(=O)OCc2ccccc2)cc1	6.8	5.0%	9.3	-17.2%
COc1ccc(C(=O)N/N=C(/C)c2cccc(NC(=O)c3ccncc3)c2)cc1OC	3.0	?	2.4	-2.0%
COc1ccccc1NC(=O)Nc1cc(NC(=O)Nc2ccccc2OC)c(C)nc1C	-2.8	6.57µM*	-4.7	?
CCOC(=O)C1CCN(C(=O)Cn2cnc3sc(C)c(S(=O)(=O)N4CCOCC4)c3c2=O)CC1	-4.5	?	-26.2	1.47µM*
CCOC(=O)c1cc(/C(C)=N/OC(=O)c2ccc(C(C)(C)C)cc2)on1	-0.7	28.0%	-7.2	6.4%
Cc1cccc(NC(=O)CN2C(=O)N/C(=C\c3ccc(-c4cccc(C(=O)O)c4)o3)C2=O)c1	54.4*	-11.0%	174.4*	29.6%
CC(Oc1ccc(Cl)cc1Cl)c1nc(-c2ccc(NC(=O)c3ccco3)cc2)no1 (stereo not drawn)	71.5*	0.928µM*	113.4*	/
CCn1c(NC(=O)/C=C/c2ccc(F)cc2)nc2ccccc21	15.2	?	42.3	11.7µM*
C=CCn1c(SCC(=O)NC2CCCC2)nc2c([nH]c3ccccc32)c1=O	-1.9	37.5%	20.0	99.6%
C#CCOCCOCCOCCNc1nc(N2CCN(C(=O)CCCCCCCCCCNC(=O)[C@H](CCCCN)n3cc(C)nn3)CC2)nc(N2CCN(C(=O)CCCCCCCCCCNC(=O)[C@H](CCCCN)n3cc(CCCC(=O)O)nn3)CC2)n1	/	?	/	10.4µM*
O=C(NNC(=O)C1CCN(C(=O)Nc2ccccc2)CC1)c1ccc(F)cc1	/	20.2%	/	8.9%
O=C(COc1ccc(Cl)cc1Cl)OCn1nnc2ccccc2c1=O	1.9	23.9%	-13.5	/
O=C(c1ccc2nc(N3CCCCC3)sc2c1)N1CCN(Cc2ccc3c(c2)OCO3)CC1	29.7*	21.9%	+	4.15µM*
O=C(NC(=S)NCc1ccco1)c1cccc(Cl)c1	1.6	69.0%	-25.3	?
COC(=O)C1Cc2ccccc2CN1C(=O)CCl (stereo not drawn)	13.3	?	-9.7	?
CC[n+]1c(/C=C/c2ccc(OC)c(OC)c2)ccc2ccccc21	25.8*	-19.3%	115.7*	1.04µM*
CCN(Cc1ccccc1)S(=O)(=O)c1ccc(C(=O)N(CCCN(C)C)c2nc3cc(OC)ccc3s2)cc1	/	21.7%	/	8.6%
CC(NC(=O)NC(=O)c1cccc([N+](=O)[O-])c1)C1CC1 (stereo not drawn)	6.7	22.4%	14.2	10.4µM*
CCn1c2ccccc2c2cc(NC(=O)N3CCOCC3)ccc21	31.8*	-15.0%	85.4*	20.9%
COc1ccc2sc(N(CCCN(C)C)C(=O)c3ccc(C(=O)c4ccccc4)cc3)nc2c1	/	?	/	13.1µM*
O=C(Cc1n[nH]c(=O)c2ccccc12)NC(c1ccccc1)c1ccccc1	16.0*	?	39.4	31.8%
O=C(CSc1nnc(Nc2ccccc2)s1)Nc1cccc(S(=O)(=O)N2CCCCC2)c1	49.5*	45.2%	57.6*	?
COC(=O)c1ccccc1NC(=O)c1ccc(COc2ccccc2)o1	-1.6	13.0%	3.8	5.0%
CC1Oc2ccccc2N(CC(=O)NCc2cccs2)C1=O (stereo not drawn)	18.8*	-11.1%	31.4*	82.0%
COc1cc(NC(=O)c2cc(Cl)ccc2Cl)ccc1-c1cc2ccccc2oc1=O	-3.3	11.7µM*	-2.5	?
COc1ccccc1C(=O)COC(=O)/C(=C/c1ccccc1)NC(C)=O	/	39.9%	/	17.9%
C=CCOC(=O)/C(=C\c1ccccc1)NC(=O)c1ccc(C)cc1	36.2*	-4.6%	99.9*	4.6%
CCC1CCCCC1	-5.8	/	-3.2	/
